Cruzain inh noDet: qHTS Assay for Promiscuous and Specific Inhibitors of Cruzain (without detergent); Cruzipain (Trypanosoma cruzi), P25779; purified cruzain, Z-FR-AMC fluorescence, no detergent; Potency, µM, inactives show max response, negative = inhibition, hits mostly inhibitors; 200,000 compounds, 2.3% hits; AID 1476, 2009;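 further: plate controls were enzyme without inhibitor for no effect and buffer without enzyme for full effect; nearly all actives have a fitted effect of over 40% in size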
Target sequence (P25779 123-467 limits assumed): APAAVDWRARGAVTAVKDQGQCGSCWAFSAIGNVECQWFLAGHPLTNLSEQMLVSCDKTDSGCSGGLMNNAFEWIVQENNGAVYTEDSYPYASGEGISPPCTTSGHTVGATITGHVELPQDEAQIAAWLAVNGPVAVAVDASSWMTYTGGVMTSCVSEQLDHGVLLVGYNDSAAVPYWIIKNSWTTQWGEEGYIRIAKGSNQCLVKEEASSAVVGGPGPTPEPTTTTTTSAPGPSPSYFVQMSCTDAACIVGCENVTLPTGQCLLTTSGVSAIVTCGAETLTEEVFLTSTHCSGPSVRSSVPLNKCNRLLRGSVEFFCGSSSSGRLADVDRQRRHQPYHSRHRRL
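Purified cruzain at 1.5 nM, pre-incubated 15 min with compound at room temperature in 100 mM sodium acetate pH 5.5, 5 mM DTT, 0.00005% Triton X-100. Reaction started with 2 uM Z-FR-AMC; AMC fluorescence increase over 60 s gives rate.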
Cruzain inh Det: qHTS Assay for Promiscuous and Specific Inhibitors of Cruzain (with detergent); Potency, µM, without a hit: max response, negative = inhibition, usual class: inhibitors; Cruzipain (Trypanosoma cruzi), P25779; purified cruzain, Z-FR-AMC fluorescence, 0.01% Triton; 200,000 compounds, 0.43% hits;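 further: plate controls were neutral wells for no effect and buffer without enzyme for full effect; nearly all actives have a fitted effect of over 40% in size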
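In this qHTS format, compounds are incubated with 1.5 nM cruzain for 15 min at room temperature before 2 uM Z-FR-AMC is added. Release of AMC is followed at 360/450 nm, and progress is taken as the 60 s fluorescence difference.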
* = called active by the depositor; ? = inconclusive. Only some compounds are listed: those with a hit (about 2.6% of all), similar ones and a draw of the others. The call rests on the fitted dose curve; in most records, active means well fitted curve in the direction sought with a large enough effect; inconclusive means small, poorly fitted or top-dose-only effect, or another doubt; inactive means no such curve, though single readings can be large; an effect the other way counts as inactive or inconclusive. Potency means the concentration at half of the fitted maximal effect.

SMILES	Cruzain inh noDet	Cruzain inh Det
Cc1c(CCNC(=O)C(C)(C)C)sc2nc(-c3ccc(F)cc3)nn12	1.6%	0.4%
Cc1ccc(C)c(CSc2nnc3[nH]c(=O)cc(-c4ccccc4)n23)c1	-9.9%	-1.0%
CC(=O)CC(=O)Nc1ccccc1	1.0%	6.0%
CCOc1ccccc1N(C)C(=O)NCc1noc2ccccc12	-6.5%	-0.8%
Cc1cc2ccc(OC(=O)c3ccc(N=C(N)N)cc3)cc2oc1=O	4.9%	3.8%
Cc1cc(-n2c(C)cc(C(=O)CN3C(=O)NC4(CCCCC4C)C3=O)c2C)no1 (stereo not drawn)	-29.5%	5.5%
Cc1ccccc1NC(=O)COC(=O)/C=C/c1cn(-c2ccccc2)nc1-c1cccnc1	25.1µM*	-5.1%
Oc1ccc(Cl)cc1-c1cc(-c2cccc(Br)c2)n[nH]1	12.6µM*	-3.5%
COc1ccccc1NC(=S)NC(=O)/C=C/c1ccco1	-29.1%	-21.3%
CS(=O)(=O)N1CCN(c2ccccc2NC(=O)c2ccc(-c3ccc(Cl)cc3Cl)o2)CC1	3.16µM*	-1.7%
COc1ccccc1[C@H]1C(c2cccc(C)c2)=NN(c2ccccc2)[C@@H]1CO	17.8µM*	3.0%
Cc1ccc(N2CC(NC(=O)CCCc3ccccc3)CC2=O)cc1 (stereo not drawn)	5.8%	0.6%
CCCc1nnc(NC(=O)Nc2ccccc2Cl)s1	-12.1%	-1.6%
Cc1c(NC(=O)c2cc3ccccc3o2)cccc1-c1nc2ccccc2o1	-20.0%	-2.8%
CCOc1ccc(Br)cc1S(=O)(=O)Nc1ccc(C(=O)OCC(=O)N(C)c2ccccc2)cc1	-15.9%	-7.3%
O=C(Cn1c(=O)oc2cc(S(=O)(=O)NCc3ccccc3)ccc21)N(CCO)Cc1ccccc1	1.3%	-2.8%
COc1ccc(-c2csc(N3C(=O)C4C5c6ccccc6C(c6ccccc65)C4C3=O)n2)cc1 (stereo not drawn)	15.8µM*	-0.4%
Cc1ccc(NC(=O)COC(=O)/C=C/c2cccs2)cc1	-7.7%	0.1%
CC1CCCCC12NC(=O)N(CC(=O)Nc1sc3c(c1C(N)=O)CCC3)C2=O (stereo not drawn)	8.3%	-22.4%
COc1ccccc1NC(=O)c1nc[nH]c1C(=O)Nc1ccccc1OC	10µM*	4.8%
O=C(Cc1cccs1)Nc1nc(-c2ccccc2)cs1	-0.4%	-9.6%
CN(C)CCC(=O)[C@@]1(O)CC[C@H]2[C@H]3CC=C4C[C@@H](O)CC[C@]4(C)[C@H]3CC[C@]21C	4.8%	-3.0%
O=C(NC1=NCCS1)c1csc2ccccc12	15.8µM*	-13.9%
CCc1ccccc1NC(=O)CSc1nnc([C@@H](N)Cc2ccccc2)o1	10µM*	10µM*
CCOC(=O)C(Cc1c[nH]c2ccccc12)NC(=O)COc1ccc(Cl)cc1 (stereo not drawn)	10.7%	-7.7%
SMILES	Cruzain inh noDet	Cruzain inh Det
COc1cccc(-c2nn(-c3ccccc3)cc2C(=O)O)c1	-0.7%	4.1%
CCOc1ccccc1CNC(=O)c1ccc2c(c1)nc1n2CCCCC1	-7.9%	-2.2%
O=C1C2C3C=CC(C3=C(c3ccccc3)c3ccccc3)C2C(=O)N1Cc1ccccc1 (stereo not drawn)	20µM*	2.6%
CCCC12C(=O)C(C)(C(c3ccccc3)=C1c1ccccc1)C1C(=O)N(c3ccc(C)cc3)C(=O)C12 (stereo not drawn)	20µM*	-1.0%
CS(=O)(=O)Nc1ccc(Nc2c3ccccc3nc3ccccc23)cc1	-6.8%	-0.2%
COc1ccc(C2(CNC(=O)C(=O)Nc3ccccc3C)CCCC2)cc1OC	21.2%	-4.0%
CCc1c(C)sc(NC(=O)CCc2ccc(OC)cc2)c1C(N)=O	0.6%	-1.4%
CC(=O)NC(=S)Nc1ccc(NC(=O)c2cccs2)cc1	-10.3%	1.3%
CCN(CC)c1ccc2cc(-c3nc(-c4ccc(OC)cc4)cs3)c(=O)oc2c1	10µM*	-5.7%
Cc1cccc(N2C(=O)CCSC23C(=O)N(Cc2ccc(F)cc2)c2ccccc23)c1 (stereo not drawn)	-2.1%	-8.9%
COc1ccc(-c2c(C#N)c(SCC(=O)Nc3ccc(C)c(C)c3)nc(C)c2C(=O)Nc2ccc(Cl)cc2)cc1	6.31µM*	0.7%
CC(=O)Nc1cc(NC(C)=O)cc(-c2nc3ccccc3[nH]2)c1	-3.0%	-2.5%
CCOC(=O)NC(=O)CSc1nc(C)cc(C(F)(F)F)c1C#N	-0.2%	-2.9%
Cc1sc(NC(=S)NC(=O)c2cccs2)nc1-c1ccc(C(C)C)cc1	10µM*	0.4%
O=C(Nc1ccc2nc(-c3ccccc3)[nH]c2c1)c1cccs1	-9.0%	-9.5%
Cc1ccc(S(=O)Cc2ccc(C(=O)NCc3ccc(OC(C)C)cc3)o2)cc1 (stereo not drawn)	23.3%	-3.2%
COc1ccc(NC(=O)CSc2nc(O)cc(=O)n2-c2ccccc2OC)cc1	15.8µM*	?
N#Cc1c(-c2ccccc2)cc(-c2ccccc2)nc1SCC(O)CS(=O)(=O)Cc1ccccc1 (stereo not drawn)	20µM*	-1.7%
CC(=O)Nc1ccc(N2N=C(C)C(N=Nc3ccccc3)C2=O)cc1 (stereo not drawn)	?	-4.7%
COc1ccccc1/C=C(/CC(=O)NCc1ccc(F)cc1)c1nc2ccccc2s1	15.8µM*	-7.5%
CCSc1nnc(NC(=O)COc2ccccc2)s1	?	-4.7%
Cc1cccc(Nc2ncc3c(n2)CC(C)CC3=O)c1 (stereo not drawn)	1.9%	-7.2%
COc1cccc(C2CC(c3cccs3)=NN2C(=O)CSc2nc3ccccc3o2)c1OC (stereo not drawn)	?	3.55µM*
CCOc1ccccc1NC(=O)C1CCN(S(=O)(=O)c2c(C)noc2/C=C/c2ccco2)CC1	1.5%	-20.7%
O=C(CSc1nnc(-c2cccs2)n1-c1cccc(Cl)c1)c1cccc2c1OCCO2	25.1µM*	2.0%
SMILES	Cruzain inh noDet	Cruzain inh Det
O=C(O)[C@@H]1[C@@H](C(=O)O)[C@@]23CCCC2=C2CC[C@@]3(C(=O)O)[C@@]3(C(=O)O)C[C@@]213	0.0%	5.3%
Cc1ccc(CSc2nc(-c3cccs3)ccc2C#N)cc1	25.1µM*	-2.8%
Cc1nn(CC(=O)NC2CCCCC2)c(=O)c2cc3cc(F)ccc3n12	2.4%	1.0%
CCOC(=O)c1nnn(C(CC)C(=O)Nc2c(C)cccc2C)c1C(=O)OCC (stereo not drawn)	-5.1%	0.5%
CC1(c2ccccc2)CC(C)(C)N2C(=O)/C(=C3\SC(=S)NC3=O)c3cccc1c32 (stereo not drawn)	7.94µM*	-9.8%
O=C(COc1ccc(/C=N/NC(=O)c2cc3ccccc3o2)cc1Br)Nc1ccccc1	10µM*	25.1µM*
O=C(CSc1nc(O)cc(=O)n1-c1ccccc1)Nc1ccc2c3c(cccc13)CC2	?	25.1µM*
CCOC(=O)c1c(NC(=O)C2c3ccccc3Oc3ccccc32)sc(C(C)=O)c1C	?	-0.7%
